PubChem BioAssay AID652010 (The Scripps Research Institute Molecular Screening Center, 2013)
The campaign covered roughly 370,000 compounds. About 4,100 (1.1%) were called active. The sample as a whole holds a higher share of actives than the screen did. A number with no mark means an inactive call.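 Rule for the calls: active = inhibition above the mean over all tested compounds plus 3 SD (cut at about 3.6% in these data); inactive = the rest.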

Experiment: relief of DAX-1 repression of SF-1 activity – cell-based, luminescence, SF-1 (NR5A1), full-length DAX-1, primary screen (AID 652010);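 note: 0% = DAX-1 cells with DMSO and 100% = cells lacking DAX-1 with DMSO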
Conditions: HEK293T StAR-luciferase reporter, SF-1/DAX-1 repression relief; at 6.8 µM; active compounds read high
In the case of Cc1ccnc(NC(=O)CNC(=O)c2ccccc2)c1, the inhibition is reported as 6.34% (active).
With Cc1ccccc1OCC(=O)Nc1ccc2c(c1)ncn2C the inhibition was 4.8% (active).
Compound c1csc(-c2nnc(SCc3nc4ccccc4[nH]3)o2)c1 has an inhibition of -0.62%.
Work on CCCCNC(=O)C[C@@H]1C(=O)N(CCc2ccc(Cl)cc2)C2=CCCC[C@]21C(=O)OCC yielded an inhibition of -1.99%.
Work on Cc1ccc(C(=O)Nc2nc(N)n(-c3ccccc3)n2)cc1 yielded an inhibition of 0.57%.
In the case of COc1ccc(N2C(=O)CN=C2Nc2cccc(C)c2C)cc1OC, the inhibition is reported as -0.59%.
Work on CC(=O)NC1(c2ccc(F)cc2)CCN(C(=O)c2c(F)cccc2F)CC1 yielded an inhibition of -0.58%.
For Cc1ccc(-c2nc3ccc(Br)cn3c2Cc2ccccc2C(F)(F)F)cc1, the inhibition was 7.12% (active).
With O=C(CSc1nnc2ccccn12)c1ccccc1 the inhibition was 4.08% (active).
In the case of C=C(C)C#CC(Cc1ccccc1)NCC1CC1 (stereo not given), the inhibition is reported as -0.89%.
COc1cc(/C=C/CO)cc(OC)c1O[C@@H]1O[C@H](CO)[C@@H](O)[C@H](O)[C@H]1O showed an inhibition of 0.72%.
O=C(NCc1ccccc1)[C@H]1CCCN1C(=O)[C@@H]1CCCN1C(=O)c1ccc(Cl)cc1Cl gave an inhibition of 0.24%.
CNC(=S)N1N=C(c2ccccc2)CC1c1ccc(Br)cc1 (stereo not given) gave an inhibition of -0.46%.
For COc1ccc(Cn2ccc3ccc(-c4ccc5ccn(Cc6ccccc6C)c5c4)cc32)cc1, the inhibition was -0.33%.
For Cc1cc(Br)cn2c(Cc3ccccc3C(F)(F)F)c(-c3ccc(Cl)cc3)nc12, the inhibition was -1.19%.
C[C@H](C(=O)N(C)c1ccccc1)[C@@H](O)c1ccc2ccccc2c1 gave an inhibition of 0.19%.
In the case of CCOc1ccc(NS(=O)(=O)c2ccc(C(=O)NCC(c3ccccc3OC)N3CCCC3)cc2)cc1 (stereo not given), the inhibition is reported as 1.1%.
For O=c1c(-c2ccccc2)coc2cc(O)ccc12, the inhibition was 3.75% (active).
CCCCCCCCNS(=O)(=O)/C=C/c1cc(C)ccc1CNC(=O)OC(C)(C)C showed an inhibition of -1.91%.
With COC(=O)C1CN(CC(C)C)CCS(=O)(=O)N1Cc1ccc(F)cc1 (stereo not given) the inhibition was -0.94%.
CCOC(=O)[C@]12CCCC3=C1N(CCC3)C(=O)[C@@H](CC(=O)NCc1cccs1)C2 showed an inhibition of 0.02%.
In the case of CC(=NNC(N)=O)C1CC2CCC1CC2 (stereo not given), the inhibition is reported as 1.47%.
Compound Cc1ccc(-n2c(SCC(=O)Nc3cccc4ccccc34)nnc2-c2ccco2)cc1 has an inhibition of -1.09%.
CC(C)CNc1cccc2c1S(=O)(=O)N(Cc1cn(Cc3ccccc3C(F)(F)F)nn1)Cc1ccccc1O2 showed an inhibition of 0.13%.
Work on O=C(c1cc2sccc2n1Cc1ccc(F)cc1)N1CCc2ccccc21 yielded an inhibition of -0.14%.
